This is an account of results in PMC7862700, “An all-to-all approach to the identification of sequence-specific readers for epigenetic DNA modifications on cytosine”.

The target of the first assay is T1, ERF (Homo sapiens, UniProt P50548 1-548).
T1 sequence: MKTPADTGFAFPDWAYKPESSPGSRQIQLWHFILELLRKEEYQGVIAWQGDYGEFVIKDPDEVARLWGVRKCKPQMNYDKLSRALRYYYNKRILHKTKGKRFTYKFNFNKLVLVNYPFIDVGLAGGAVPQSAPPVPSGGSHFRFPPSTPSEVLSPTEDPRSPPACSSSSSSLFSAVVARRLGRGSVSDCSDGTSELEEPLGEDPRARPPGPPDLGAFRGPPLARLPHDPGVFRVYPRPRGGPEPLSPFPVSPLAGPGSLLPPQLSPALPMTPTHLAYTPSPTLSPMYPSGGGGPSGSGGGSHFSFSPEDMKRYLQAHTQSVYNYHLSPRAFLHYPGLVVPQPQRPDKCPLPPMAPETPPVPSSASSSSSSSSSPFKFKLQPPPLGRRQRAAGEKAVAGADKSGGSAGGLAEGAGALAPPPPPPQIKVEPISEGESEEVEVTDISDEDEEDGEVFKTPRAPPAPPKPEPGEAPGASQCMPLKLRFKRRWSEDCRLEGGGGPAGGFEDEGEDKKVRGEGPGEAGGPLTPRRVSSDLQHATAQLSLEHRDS
Put plainly: DAPPL (digital affinity profiling via proximity ligation, sequencing); 10 mM Tris-HCl pH 7.5, 50 mM NaCl, 1 mM DTT, 4% glycerol, room temperature, 30 min; GST-TFs on glutathione beads, 16-mer random dsDNA library, 0.1% formaldehyde crosslink after washing; high values mean tight binding. The following applies: protein: recombinant; tags: N-terminal GST; dsDNA, one strand shown. In outline: (§1)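 Binding signal is each hexamer's read frequency for a factor divided by its frequency in the tag-only sample. The factors were GST-fused human transcription factors from yeast, captured on glutathione beads, DNA-barcoded and pooled with that sample. Pools were incubated with 200 nmole of a random double-stranded 16-mer DNA library in Tris/NaCl/DTT/glycerol buffer at room temperature for 30 min, then washed, crosslinked with 0.1% formaldehyde, proximity-ligated with BsaI/T4 ligase (1 h, 37 °C), PCR-amplified and sequenced on an Illumina NextSeq500.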
Regarding CACTAC, the binding signal is 1.33 fold enrichment (6-mer frequency, TF over GST control).

On to CAATGC, for which the binding signal is 1.08 fold enrichment (6-mer frequency, TF over GST control).

Take ATGCGG: the binding signal was 1.12 fold enrichment (6-mer frequency, TF over GST control).

Take CGCCGC: the binding signal was 1.2 fold enrichment (6-mer frequency, TF over GST control).

In the case of ATGTGC, the binding signal is 1.15 fold enrichment (6-mer frequency, TF over GST control).

Take CCGCCA: the binding signal is 1.36 fold enrichment (6-mer frequency, TF over GST control).

Turning to ATTCCC, the binding signal is 1.28 fold enrichment (6-mer frequency, TF over GST control).

With CTCGCG, the binding signal is 1.41 fold enrichment (6-mer frequency, TF over GST control).

Regarding GTTTTC, the binding signal is 1.34 fold enrichment (6-mer frequency, TF over GST control).

Take TTGTCC: the binding signal is 1.35 fold enrichment (6-mer frequency, TF over GST control).

For the sequence CCCCGG, the binding signal was 1.34 fold enrichment (6-mer frequency, TF over GST control).

As to CCGCAA, the binding signal is 1.19 fold enrichment (6-mer frequency, TF over GST control).

For TTAAGT, the binding signal was 1.12 fold enrichment (6-mer frequency, TF over GST control).

On to TGTTTG, for which the binding signal was 1.4 fold enrichment (6-mer frequency, TF over GST control).

Take TATCGC: the binding signal was 1.18 fold enrichment (6-mer frequency, TF over GST control).

In the case of TCAAGG, the binding signal was 1.09 fold enrichment (6-mer frequency, TF over GST control).

Turning to GAAACA, the binding signal was 1.34 fold enrichment (6-mer frequency, TF over GST control).

For the sequence GAATTG, the binding signal was 1.1 fold enrichment (6-mer frequency, TF over GST control).

As for CTGTTG, the binding signal was 1.17 fold enrichment (6-mer frequency, TF over GST control).

As to TCTACG, the binding signal is 1.46 fold enrichment (6-mer frequency, TF over GST control).

Take GGGCTT: the binding signal was 1.19 fold enrichment (6-mer frequency, TF over GST control).

Regarding CCCTCC, the binding signal is 1.58 fold enrichment (6-mer frequency, TF over GST control).

Take TAAGCT: the binding signal is 1.39 fold enrichment (6-mer frequency, TF over GST control).

As for ACCTCG, the binding signal was 1.2 fold enrichment (6-mer frequency, TF over GST control).

In the case of TCCACC, the binding signal is 1.25 fold enrichment (6-mer frequency, TF over GST control).

On to CGCTGC, for which the binding signal was 1.28 fold enrichment (6-mer frequency, TF over GST control).

For the sequence CATATC, the binding signal was 1.42 fold enrichment (6-mer frequency, TF over GST control).

As for CAAGTA, the binding signal is 1.14 fold enrichment (6-mer frequency, TF over GST control).

As to AATATT, the binding signal was 1.22 fold enrichment (6-mer frequency, TF over GST control).

For CCCCGA, the binding signal was 1.15 fold enrichment (6-mer frequency, TF over GST control).

TTGCTG: the binding signal was 1.28 fold enrichment (6-mer frequency, TF over GST control).

In the case of TTGATT, the binding signal is 1.31 fold enrichment (6-mer frequency, TF over GST control).

Take TTTGGG: the binding signal is 1.39 fold enrichment (6-mer frequency, TF over GST control).

On to TGATGA, for which the binding signal was 1.25 fold enrichment (6-mer frequency, TF over GST control).

As to ATATGG, the binding signal was 1.16 fold enrichment (6-mer frequency, TF over GST control).

Turning to GTTCCC, the binding signal was 1.31 fold enrichment (6-mer frequency, TF over GST control).

Take GTTTTG: the binding signal is 1.25 fold enrichment (6-mer frequency, TF over GST control).

Regarding TACAAA, the binding signal is 1.1 fold enrichment (6-mer frequency, TF over GST control).

Take TGCAAA: the binding signal is 1.13 fold enrichment (6-mer frequency, TF over GST control).

For CCACTC, the binding signal was 1.13 fold enrichment (6-mer frequency, TF over GST control).

A further assay deals with T2, ETV3L (Homo sapiens, UniProt Q6ZN32 1-361).
T2 sequence: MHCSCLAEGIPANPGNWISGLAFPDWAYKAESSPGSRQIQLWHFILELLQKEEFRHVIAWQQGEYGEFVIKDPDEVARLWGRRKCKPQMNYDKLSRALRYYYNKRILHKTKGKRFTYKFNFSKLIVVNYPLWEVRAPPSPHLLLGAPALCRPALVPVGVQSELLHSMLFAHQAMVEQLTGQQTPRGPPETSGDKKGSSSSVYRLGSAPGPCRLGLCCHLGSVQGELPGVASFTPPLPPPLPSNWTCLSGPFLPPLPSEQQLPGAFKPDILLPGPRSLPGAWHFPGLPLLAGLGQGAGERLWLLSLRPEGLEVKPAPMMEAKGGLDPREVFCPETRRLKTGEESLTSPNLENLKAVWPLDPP
The description is as above. The following applies: protein: recombinant; tags: N-terminal GST; dsDNA, one strand shown. In outline:
as §1
Consider CACTAC, for which the binding signal is 1.29 fold enrichment (6-mer frequency, TF over GST control).

With CAATGC, the binding signal was 1.15 fold enrichment (6-mer frequency, TF over GST control).

As to ATGCGG, the binding signal is 1.25 fold enrichment (6-mer frequency, TF over GST control).

For the sequence CGCCGC, the binding signal is 1.18 fold enrichment (6-mer frequency, TF over GST control).

As to ATGTGC, the binding signal was 1.11 fold enrichment (6-mer frequency, TF over GST control).

CCGCCA: the binding signal was 1.33 fold enrichment (6-mer frequency, TF over GST control).

For the sequence ATTCCC, the binding signal is 1.53 fold enrichment (6-mer frequency, TF over GST control).

For CTCGCG, the binding signal is 1.44 fold enrichment (6-mer frequency, TF over GST control).

For the sequence GTTTTC, the binding signal is 1.27 fold enrichment (6-mer frequency, TF over GST control).

TTGTCC: the binding signal is 1.43 fold enrichment (6-mer frequency, TF over GST control).

For the sequence CCCCGG, the binding signal was 1.24 fold enrichment (6-mer frequency, TF over GST control).

With CCGCAA, the binding signal is 1.23 fold enrichment (6-mer frequency, TF over GST control).

As to TTAAGT, the binding signal was 1.15 fold enrichment (6-mer frequency, TF over GST control).

With TGTTTG, the binding signal was 1.35 fold enrichment (6-mer frequency, TF over GST control).

Consider TATCGC, for which the binding signal is 1.15 fold enrichment (6-mer frequency, TF over GST control).

TCAAGG: the binding signal was 1.03 fold enrichment (6-mer frequency, TF over GST control).

In the case of GAAACA, the binding signal is 1.4 fold enrichment (6-mer frequency, TF over GST control).

In the case of GAATTG, the binding signal is 1.07 fold enrichment (6-mer frequency, TF over GST control).

With CTGTTG, the binding signal was 1.07 fold enrichment (6-mer frequency, TF over GST control).

Consider TCTACG, for which the binding signal is 1.4 fold enrichment (6-mer frequency, TF over GST control).

As for GGGCTT, the binding signal was 1.2 fold enrichment (6-mer frequency, TF over GST control).

Take CCCTCC: the binding signal was 1.31 fold enrichment (6-mer frequency, TF over GST control).

TAAGCT: the binding signal was 1.25 fold enrichment (6-mer frequency, TF over GST control).

For the sequence ACCTCG, the binding signal is 1.22 fold enrichment (6-mer frequency, TF over GST control).

In the case of TCCACC, the binding signal is 1.22 fold enrichment (6-mer frequency, TF over GST control).

As for CGCTGC, the binding signal is 1.17 fold enrichment (6-mer frequency, TF over GST control).

On to CATATC, for which the binding signal is 1.38 fold enrichment (6-mer frequency, TF over GST control).

Turning to CAAGTA, the binding signal is 1.09 fold enrichment (6-mer frequency, TF over GST control).

For the sequence AATATT, the binding signal is 1.36 fold enrichment (6-mer frequency, TF over GST control).

For the sequence CCCCGA, the binding signal was 1.23 fold enrichment (6-mer frequency, TF over GST control).

For TTGCTG, the binding signal is 1.26 fold enrichment (6-mer frequency, TF over GST control).

As to TTGATT, the binding signal is 1.25 fold enrichment (6-mer frequency, TF over GST control).

Turning to TTTGGG, the binding signal is 1.46 fold enrichment (6-mer frequency, TF over GST control).

For the sequence TGATGA, the binding signal was 1.4 fold enrichment (6-mer frequency, TF over GST control).

For ATATGG, the binding signal was 1.3 fold enrichment (6-mer frequency, TF over GST control).

On to GTTCCC, for which the binding signal was 1.22 fold enrichment (6-mer frequency, TF over GST control).

As to GTTTTG, the binding signal is 1.16 fold enrichment (6-mer frequency, TF over GST control).

Take TACAAA: the binding signal was 1.03 fold enrichment (6-mer frequency, TF over GST control).

For the sequence TGCAAA, the binding signal was 1.15 fold enrichment (6-mer frequency, TF over GST control).

As for CCACTC, the binding signal is 1.28 fold enrichment (6-mer frequency, TF over GST control).

In the next assay the target is T3, ETS2 (Homo sapiens, UniProt P15036 1-469).
T3 sequence: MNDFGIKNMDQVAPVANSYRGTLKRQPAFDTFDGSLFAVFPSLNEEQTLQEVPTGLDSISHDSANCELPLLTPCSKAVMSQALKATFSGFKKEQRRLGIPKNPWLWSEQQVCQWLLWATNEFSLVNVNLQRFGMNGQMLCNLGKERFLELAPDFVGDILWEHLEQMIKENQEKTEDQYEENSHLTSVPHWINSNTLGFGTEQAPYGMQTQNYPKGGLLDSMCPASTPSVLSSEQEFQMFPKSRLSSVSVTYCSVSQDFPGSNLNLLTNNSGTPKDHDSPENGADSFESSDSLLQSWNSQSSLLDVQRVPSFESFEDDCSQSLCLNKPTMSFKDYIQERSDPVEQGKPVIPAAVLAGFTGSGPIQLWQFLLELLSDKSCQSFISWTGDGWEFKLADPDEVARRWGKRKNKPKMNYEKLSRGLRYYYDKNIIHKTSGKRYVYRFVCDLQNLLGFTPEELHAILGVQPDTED
The assay is described as above. The following applies: protein: recombinant; tags: N-terminal GST; dsDNA, one strand shown. In outline:
as §1
On to CACTAC, for which the binding signal is 1.31 fold enrichment (6-mer frequency, TF over GST control).

Regarding CAATGC, the binding signal was 1.15 fold enrichment (6-mer frequency, TF over GST control).

Regarding ATGCGG, the binding signal was 1.32 fold enrichment (6-mer frequency, TF over GST control).

As for CGCCGC, the binding signal is 1.2 fold enrichment (6-mer frequency, TF over GST control).

With ATGTGC, the binding signal was 1.1 fold enrichment (6-mer frequency, TF over GST control).

Regarding CCGCCA, the binding signal was 1.22 fold enrichment (6-mer frequency, TF over GST control).

ATTCCC: the binding signal was 1.25 fold enrichment (6-mer frequency, TF over GST control).

In the case of CTCGCG, the binding signal was 1.47 fold enrichment (6-mer frequency, TF over GST control).

GTTTTC: the binding signal was 1.16 fold enrichment (6-mer frequency, TF over GST control).

As to TTGTCC, the binding signal was 1.38 fold enrichment (6-mer frequency, TF over GST control).

In the case of CCCCGG, the binding signal was 1.17 fold enrichment (6-mer frequency, TF over GST control).

Regarding CCGCAA, the binding signal is 1.47 fold enrichment (6-mer frequency, TF over GST control).

For TTAAGT, the binding signal was 1.16 fold enrichment (6-mer frequency, TF over GST control).

For the sequence TGTTTG, the binding signal is 1.32 fold enrichment (6-mer frequency, TF over GST control).

As for TATCGC, the binding signal is 1.1 fold enrichment (6-mer frequency, TF over GST control).

In the case of TCAAGG, the binding signal is 1.04 fold enrichment (6-mer frequency, TF over GST control).

For the sequence GAAACA, the binding signal is 1.34 fold enrichment (6-mer frequency, TF over GST control).

In the case of GAATTG, the binding signal is 1.13 fold enrichment (6-mer frequency, TF over GST control).

As for CTGTTG, the binding signal was 1.21 fold enrichment (6-mer frequency, TF over GST control).

TCTACG: the binding signal is 1.41 fold enrichment (6-mer frequency, TF over GST control).
